Measurements from PubChem BioAssay (NCATS).
Records with an inconclusive call do not appear. Entries that show only a call come without a potency. Calls of active or inactive are those of the source. Calls come from the whole dose curve; as a rule, active = well fitted inhibition curve with a large enough effect; inconclusive = small, poorly fitted or top-dose-only effect; inactive = flat fitted curve, though single readings scatter.

Experiments:
Assay in all cases: qHTS profiling for inhibitors of Plasmodium falciparum proliferation (AID 504749); note: nearly all actives have a fitted effect of over 60% in size
Settings in all cases: P. falciparum in erythrocytes, SYBR Green DNA, 72 h; series mostly up to 28.7 µM
CP192 = system: CP192
Outline: (§1)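 Fluorescence of SYBR Green-bound parasite DNA, read at 485/535 nm, served as the growth measure. Infected erythrocytes were cultured with compound 72 h; artemisinin (0.29 uM) and DMSO wells defined the normalization range.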

CP194 = system: CP194
Outline: as §1

CP201 = system: CP201
Outline: as §1

CP211 = system: CP211
Outline: as §1

CP217 = system: CP217
Outline: as §1

CP237 = system: CP237
Outline: as §1

CP238 = system: CP238
Outline: as §1

CP247 = system: CP247
Outline: as §1

CP250 = system: CP250
Outline: as §1

CP252 = system: CP252
Outline: as §1

CP256 = system: CP256
Outline: as §1

CP260 = system: CP260
Outline: as §1

CP262 = system: CP262
Outline: as §1

CP265 = system: CP265
Outline: as §1

CP266 = system: CP266
Outline: as §1

CP268 = system: CP268
Outline: as §1

CP269 = system: CP269
Outline: as §1

CP286 = system: CP286
Outline: as §1

CP203 = system: CP203
Outline: as §1

CP215 = system: CP215
Outline: as §1
Potency is the fitted concentration of half-maximal effect.

| Compound | Potency (CP192) | Potency (CP194) | Potency (CP201) | Potency (CP211) | Potency (CP217) | Potency (CP237) | Potency (CP238) | Potency (CP247) | Potency (CP250) | Potency (CP252) | Potency (CP256) | Potency (CP260) | Potency (CP262) | Potency (CP265) | Potency (CP266) | Potency (CP268) | Potency (CP269) | Potency (CP286) | Potency (CP203) | Potency (CP215) |
| --- | --- | --- | --- | --- | --- | --- | --- | --- | --- | --- | --- | --- | --- | --- | --- | --- | --- | --- | --- | --- |
| CN(C)C(=O)Oc1cccc([N+](C)(C)C)c1 | inactive | inactive | inactive | inactive | inactive | inactive | inactive | inactive | inactive | inactive | inactive | inactive | inactive | inactive | inactive | inactive | inactive | inactive |  |  |
| CN(C)C(=O)Oc1ccc[n+](C)c1 | inactive | inactive | inactive | inactive | inactive | inactive | inactive |  | inactive | inactive | inactive | inactive | inactive | inactive | inactive | inactive | inactive | inactive | inactive | inactive |
| NC(Cc1ccc(Cl)cc1)C(=O)O (centres undefined) | inactive | inactive | inactive | inactive | inactive | inactive | inactive | inactive | inactive | inactive | inactive | inactive | inactive | inactive | inactive | inactive | inactive | inactive | inactive | inactive |
| Cc1ccc(Cl)c(Nc2ccccc2C(=O)O)c1Cl | inactive | inactive | inactive | inactive | inactive |  | inactive | inactive | inactive | inactive | inactive |  | inactive | inactive | inactive | inactive | inactive | inactive | inactive | inactive |
| Cc1scc2c1N(C(=O)CN1CCN(C)CC1)c1ccccc1NC2=O | inactive | inactive | inactive | inactive | inactive | inactive | inactive | inactive | inactive | inactive | inactive | inactive |  | inactive | inactive | inactive | inactive | inactive | inactive | inactive |
| CC1=NS(=O)(=O)c2cc(Cl)ccc2N1 | inactive | inactive | inactive | inactive | inactive | inactive |  |  |  |  |  | inactive | inactive | inactive | inactive | inactive | inactive | inactive | inactive | inactive |
| CCN(CC)CCNC(=O)c1ccc(NC(C)=O)cc1 | inactive | inactive | inactive | inactive | inactive | inactive | inactive | inactive | inactive | inactive | inactive | inactive | inactive | inactive |  | inactive | inactive | inactive | inactive | inactive |
| CCN1CCc2nc(N)oc2CC1 | inactive | inactive | inactive | inactive | inactive | inactive | inactive | inactive | inactive | inactive | inactive | inactive | inactive | inactive | inactive |  | inactive | inactive | inactive | inactive |
| NC(=O)N1c2ccccc2C=Cc2ccccc21 | inactive | inactive | inactive |  | inactive | inactive | inactive | inactive | inactive | inactive | inactive | inactive | inactive | inactive | inactive | inactive | inactive | inactive |  | inactive |
| CCCCOCCOCCOCc1cc2c(cc1CCC)OCO2 | inactive | inactive | inactive | inactive | inactive | inactive | inactive | inactive | inactive | inactive | inactive | inactive | inactive | inactive |  | inactive | inactive | inactive | inactive | inactive |
| CC(N=C(NC#N)Nc1ccncc1)C(C)(C)C (centres undefined) | inactive | inactive | inactive | inactive | inactive | inactive | inactive | inactive | inactive | inactive | inactive | inactive |  | inactive | inactive | inactive | inactive | inactive | inactive | inactive |
| O=C1CC2(CCCC2)CC(=O)N1CCCCN1CCN(c2ncccn2)CC1 | inactive | inactive | inactive | inactive | inactive |  | inactive | inactive | inactive | inactive | inactive | inactive | inactive | inactive | inactive | inactive | inactive | inactive | inactive | inactive |
| CC(=O)Oc1cc(C(C)C)c(OCCN(C)C)cc1C | inactive | inactive | inactive | inactive | inactive | inactive | inactive | inactive | inactive | inactive | inactive | inactive | inactive | inactive | inactive | inactive | inactive | inactive | inactive |  |
| CCn1cc(C(=O)O)c(=O)c2cc3c(cc21)OCO3 | inactive | inactive | inactive | inactive | inactive | inactive | inactive | inactive | inactive | inactive | inactive |  | inactive | inactive | inactive | inactive | inactive | inactive | inactive | inactive |
| CCN(CC)CC(=O)Nc1c(C)cccc1C | inactive | inactive | inactive | inactive | inactive |  | inactive | inactive | inactive | inactive | inactive | inactive | inactive | inactive | inactive | inactive | inactive | inactive | inactive | inactive |
| COC(=O)[C@H]1[C@H]2C[C@@H]3c4[nH]c5cc(OC)ccc5c4CCN3C[C@H]2C[C@@H](OC(=O)c2cc(OC)c(OC)c(OC)c2)[C@@H]1OC | 13.5 µM (active) | 9.53 µM (active) | 12 µM (active) | 6.75 µM (active) | 11.2 µM (active) | 11.2 µM (active) | 11.2 µM (active) | 11.2 µM (active) |  | 11.2 µM (active) |  | 11.2 µM (active) |  |  |  | 15.1 µM (active) | 9.53 µM (active) | 11.2 µM (active) |  | 9.53 µM (active) |
| NC(=Nc1ccccc1)Nc1ccccc1 | inactive | inactive | inactive | inactive | inactive |  | inactive | inactive | inactive | inactive | inactive | inactive | inactive | inactive | inactive | inactive | inactive | inactive | inactive | inactive |
| OCCN1CCN(CC/C=C2/c3ccccc3Sc3ccc(C(F)(F)F)cc32)CC1 | 9.53 µM (active) | 7.57 µM (active) | 10.7 µM (active) | 5.36 µM (active) |  | 10 µM (active) |  | 8.91 µM (active) | 12.6 µM (active) | 7.94 µM (active) | 3.98 µM (active) | 12.6 µM (active) | 6.01 µM (active) |  |  | 13.5 µM (active) | 4.78 µM (active) | 8.91 µM (active) | 9.53 µM (active) | 12 µM (active) |
| CCCCCCCC/C=C\CCCCCCCC(=O)NCc1ccc(O)c(OC)c1 | inactive | inactive | inactive | inactive |  |  |  | 7.08 µM (active) |  |  | 11.2 µM (active) |  | inactive | 10 µM (active) | inactive | inactive | inactive |  | inactive | inactive |
| C#CCN(C)CCCOc1ccc(Cl)cc1Cl | inactive | inactive | inactive | inactive | inactive | inactive | inactive | inactive |  | inactive | inactive | inactive | inactive | inactive | inactive | inactive | inactive | inactive | inactive | inactive |
| CCN(Cc1ccncc1)C(=O)C(CO)c1ccccc1 (centres undefined) | inactive | inactive | inactive | inactive | inactive | inactive | inactive | inactive | inactive | inactive | inactive | inactive | inactive | inactive | inactive | inactive | inactive | inactive | inactive | inactive |
| C[C@]12CCC(=O)C=C1CC[C@@H]1[C@@H]2CC[C@@]2(C)[C@H]1CC[C@]2(O)C(=O)CO | inactive | inactive | inactive | inactive | inactive | inactive | inactive | inactive |  | inactive | inactive | inactive | inactive | inactive | inactive | inactive | inactive | inactive | inactive | inactive |
